Experimental data published in PubChem BioAssay AID588501 (NMMLSC, 2011).
In all, about 360,000 compounds went through this assay and about 420 (0.12%) were called active. This is one part of a sample in which actives are shown more often than they occur. Unmarked numbers belong to inactive results. No stated cut-off is given here; in the data, active means inhibition above about 30%; inconclusive means no clear call, values can overlap the other calls; inactive means below that.

target: Lethal factor (Bacillus anthracis) (UniProt P15917); assay: Bacillus anthracis LF protease inhibitors, primary screen, biochemical, multiplex microsphere, MLPCN library (AID 588501); conditions: multiplex microsphere protease cleavage assay, at 10 µM, active compounds read high; further: plate controls were buffer without enzyme for full effect and enzyme alone for no effect
Sequence (P15917 whole entry, looked up): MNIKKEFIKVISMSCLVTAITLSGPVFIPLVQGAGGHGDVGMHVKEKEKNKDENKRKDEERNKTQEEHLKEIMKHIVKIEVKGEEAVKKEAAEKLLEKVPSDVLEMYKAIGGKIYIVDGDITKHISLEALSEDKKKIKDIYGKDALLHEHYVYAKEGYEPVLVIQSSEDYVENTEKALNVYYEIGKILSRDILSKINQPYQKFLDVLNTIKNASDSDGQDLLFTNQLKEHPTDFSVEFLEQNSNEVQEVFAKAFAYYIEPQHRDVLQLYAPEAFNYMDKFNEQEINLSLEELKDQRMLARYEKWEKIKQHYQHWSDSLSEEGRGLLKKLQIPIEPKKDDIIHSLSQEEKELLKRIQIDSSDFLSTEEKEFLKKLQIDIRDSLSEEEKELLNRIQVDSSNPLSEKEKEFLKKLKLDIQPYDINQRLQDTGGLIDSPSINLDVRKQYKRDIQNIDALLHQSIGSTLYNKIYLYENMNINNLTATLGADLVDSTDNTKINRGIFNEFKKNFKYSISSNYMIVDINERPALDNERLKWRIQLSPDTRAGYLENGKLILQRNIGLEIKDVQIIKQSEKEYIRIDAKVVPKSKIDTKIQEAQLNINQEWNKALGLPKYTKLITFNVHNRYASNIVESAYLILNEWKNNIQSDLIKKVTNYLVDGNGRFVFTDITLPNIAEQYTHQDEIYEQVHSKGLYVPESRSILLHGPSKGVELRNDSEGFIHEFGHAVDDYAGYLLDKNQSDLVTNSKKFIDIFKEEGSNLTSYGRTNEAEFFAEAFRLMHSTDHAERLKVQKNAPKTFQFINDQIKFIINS

Compound	inhibition
COC(=O)CNS(=O)(=O)c1ccc(Cc2ccc(S(=O)(=O)NCC(=O)OC)cc2)cc1	-2.1%
CC(C)(C)OC(=O)NC(Cc1ccccc1)C(=O)NC(CSC1CCCCO1)C(=O)NN (stereo not given)	39.5% (active)
Cc1onc(-c2ccccc2Cl)c1C(=O)NCCn1ccc2ccccc21	53.9% (active)
O=C(COc1ccc(S(=O)(=O)N2CCCC2)cc1[N+](=O)[O-])N1CCCCC1	-2.5%
CC1(c2ccc(Cl)cc2)NC(=O)N(CC(=O)c2ccc3c(c2)OCO3)C1=O (stereo not given)	-2.8%
C/C=C/C(=O)Nc1nnc(C(C)C)s1	-0.2%
O=C(NN1C(=O)C2CCCCC2C1=O)c1ccco1 (stereo not given)	15.5%
O=S(N1CCCCCC1)C12CC3CC(CC(C3)C1)C2 (stereo not given)	-5.3%
CCOC(=O)C1CCCN(S(=O)(=O)c2ccc(-n3cnnn3)c(C)c2)C1 (stereo not given)	2.9%
O=C(NNC1=NCCC1)c1cccc(S(=O)(=O)N2CCCCC2)c1	-3.2%
COc1ccc(-n2c(O)c(C=NCC(c3ccco3)N3CCCC3)c3ccccc3c2=O)cc1OC (stereo not given)	0%
CCCCNc1ccc(C(=O)Nc2cccc(C)n2)cc1[N+](=O)[O-]	-4.4%
COCCn1c(N)c(NCc2ccccc2)c(=O)[nH]c1=O	-3.2%
COc1cc(-c2nnc(Cn3cc(C(F)(F)F)ccc3=O)o2)cc(OC)c1OC	11.3%
COc1cc(/C=C2\SC(=O)NC2=O)ccc1OCc1ccc(Cl)nc1	0.2%
Cc1cc(S(=O)(=O)NC2CCCC2)ccc1-n1cnnn1	35.6% (active)
CC(C)c1c(O)nc(SCCOc2ccc(Cl)cc2)[nH]c1=O	-0.5%
O=C1NC[C@H](CCCCN2C[C@H](Cc3ccc(O)cc3)N(CCc3ccccc3)C(=O)C2=O)N(CCc2ccccc2)C1=O	-11.9%
CC(C)[C@@H](NC(=O)OC(C)(C)C)C(=O)NCC1CCC(C(=O)N[C@@H](Cc2ccccc2)C(=O)O)CC1 (stereo not given in full)	9%
NNc1nc2c(Cl)cccc2s1	-1.6%
CC(=O)NCCC(=O)Nc1cc(S(=O)(=O)N2CCCCC2)ccc1Oc1cccc(C)c1	-3.6%
Cc1cc(C)c2nc(SCC(=O)N(C)C3CCS(=O)(=O)C3)cc(C)c2c1 (stereo not given)	0.4%
COc1ccc(NC(=O)c2cn(CCC#N)nc2-c2ccc([N+](=O)[O-])cc2)cc1	-4.4%
O=C(CN1CCCCCC1)Nc1c(Cl)cc(Cl)cc1Cl	37.6% (active)
CCOC(=O)N1CCN(C(=O)c2ccc3c(=O)n(CCc4ccc(OC)c(OC)c4)c(=O)[nH]c3c2)CC1	-2.6%
